Inconclusive results are not listed. The source made the active and inactive calls. The call rests on the fitted dose curve; in most records, active means well fitted curve in the direction sought with a large enough effect; inconclusive means small, poorly fitted or top-dose-only effect, or another doubt; inactive means no such curve, though single readings can be large; an effect the other way counts as inactive or inconclusive.
Legend:
[1] = target: Glutathione peroxidase 1 (Homo sapiens) (UniProt P07203); experiment: Primary qHTS Assay for Inhibitors of Recombinant Selenoprotein Glutathione Peroxidase 1 (GPX1) (AID 1845191); further: nearly all actives have a fitted effect of over 65% in size; on activity, negative = inhibition: on the % scale 0 is the no-effect control and ±100 the full control effect
Chain of Glutathione peroxidase 1 (Homo sapiens) (P07203 whole entry, looked up): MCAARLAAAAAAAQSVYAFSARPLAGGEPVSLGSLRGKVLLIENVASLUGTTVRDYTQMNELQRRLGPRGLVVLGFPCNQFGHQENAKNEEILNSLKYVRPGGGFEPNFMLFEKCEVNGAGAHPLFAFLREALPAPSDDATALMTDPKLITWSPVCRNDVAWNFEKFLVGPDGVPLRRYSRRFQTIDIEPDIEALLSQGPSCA
In short: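 10 nM GPX1 + cpd, 30 min RT; start w/ 1 mM GSH, 0.5 mM cumene hydroperoxide, 0.5 mM NADPH, 100 nM GR, 0.01% BSA; buffer 50 mM Tris-HCl pH 7.5, 2 mM EDTA, 150 mM NaCl; Fl 340/450, 0 & 15 min.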

[2] = target: Phospholipid hydroperoxide glutathione peroxidase GPX4 (Homo sapiens) (UniProt P36969); experiment: Primary qHTS Assay for Inhibitors of Recombinant Selenoprotein Glutathione Peroxidase 4 (GPX4) (AID 1845192); further: nearly all actives have a fitted effect of over 65% in size; on activity change, negative = inhibition: series mostly up to about 50 µM; on the % scale 0 is the no-effect control and ±100 the full control effect
Chain of Phospholipid hydroperoxide glutathione peroxidase GPX4 (Homo sapiens) (P36969 whole entry, looked up): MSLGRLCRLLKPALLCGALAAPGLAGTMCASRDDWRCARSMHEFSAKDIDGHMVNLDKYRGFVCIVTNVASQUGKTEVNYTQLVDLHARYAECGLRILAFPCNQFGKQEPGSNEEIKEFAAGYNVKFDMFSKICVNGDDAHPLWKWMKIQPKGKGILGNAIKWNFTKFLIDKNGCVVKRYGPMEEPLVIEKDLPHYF
In short: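 NADPH consumption, followed by fluorescence at 340/450 nm between 0 and 15 min, reports GPX4 activity via coupled glutathione reductase (100 nM). Enzyme 200 nM was pre-exposed to compound 30 min; 0.5 mM cumene hydroperoxide and 1 mM GSH served as substrates.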

[3] = target: Luciferin 4-monooxygenase (Photinus pyralis) (UniProt P08659); experiment: Primary firefly luciferase (FLuc) qHTS assay for identification of artifact compounds. (AID 1845220); further: nearly all actives have a fitted effect of over 60% in size;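 on activity change, negative = inhibition: series mostly up to about 54 µM; plate controls were DMSO vehicle for no effect and no enzyme for full effect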
In short: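 Compounds sat 15 min at room temperature with 10 uM luciferin and 10 uM ATP (pH 7.6 Tris acetate). Firefly luciferase (10 nM final) was then added, and luminescence was read 5 min later. Data normalized to no-enzyme and DMSO controls were Hill-fitted.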

[4] = Primary fluorescence-based thiol-reactive (MSTI) qHTS assay for identification of artifact compounds. (AID 1845221); further: nearly all actives have a fitted effect of over 65% in size; further: potency means the concentration at half of the fitted maximal effect;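 on activity change, negative = thiol reactive: series mostly up to about 54 µM; thiol-reactive compounds lower the probe fluorescence signal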
In short: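 qHTS titration of compound; 4 uM MSTI, PBS pH 7.4, 2% DMSO; 1 h RT, dark; fluorescence 525/598 nm; normalized to Acetyl-MSTI and MSTI; 4-parameter Hill fit.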

[5] = tested on: Nanoluciferase (engineered Oplophorus gracilirostris luciferase); experiment: Primary Nanoluciferase (NLuc) qHTS assay for identification of artifact compounds. (AID 1845222); further: potency means the concentration at half of the fitted maximal effect;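 on activity, negative = inhibition: series mostly up to about 54 µM; 0% = DMSO and -100% = no enzyme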
In short: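 Luminescence from secreted NLuc (filtered, 1:55-diluted S16 cell medium) read 5 min after Nano-Glo substrate; compounds preincubated 15 min, RT. Hill fits of inhibition normalized to DMSO and no-enzyme.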

[6] = Primary redox qHTS assay for identification of artifact compounds. (AID 1845223);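 further: 0% = DMSO and 100% = reference compound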
In short: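 Amplex Red (25 uM) and HRP (250 mU/mL) in HBSS, with compounds for 15 min, then 250 uM DTT for 30 min, room temperature, dark. Fluorescence 525/598 nm read; normalized to DMSO and 10 uM DA3003; Hill fit.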

O=C(COc1ccc(C(=O)c2ccccc2)cc1)NC1CCN(Cc2ccccc2)CC1
inactive: Potency [1] | Potency [2] | Potency [3] | Potency [4] | Potency [5] | Potency [6]

O=C(Nc1cnc(Cl)nc1)c1ccc(F)c(F)c1
inactive: Potency [1] | Potency [2] | Potency [3] | Potency [4] | Potency [5] | Potency [6]

C/C=C/C=C/C=C/C(=O)O[C@@H]1C=C(CO)C(O)(C(=O)OC)[C@@]2(C)CCCC(C)(C)C12 (stereo not given in full)
inactive: Potency [1] | Potency [2] | Potency [3] | Potency [4] | Potency [5] | Potency [6]

NC(N)=NC(=O)c1cnn(-c2cccc3ncccc23)c1C1CC1
inactive: Potency [1] | Potency [2] | Potency [3] | Potency [4] | Potency [5] | Potency [6]

O=C(Cc1c(F)cccc1F)Nc1cc(OCc2ccc(Cl)cc2)ccn1
inactive: Potency [1] | Potency [2] | Potency [3] | Potency [4] | Potency [5] | Potency [6]

C[C@@H](NC(=O)c1ccc(C#Cc2cccc(F)c2)cn1)C(C)(C)O
inactive: Potency [1] | Potency [2] | Potency [3] | Potency [4] | Potency [5] | Potency [6]

CC1(C)CCC2(C(=O)OC3OC(COC4OC(CO)C(O)C(O)C4O)C(O)C(O)C3O)CCC3(C)C(=CCC4C5(C)CCC(OC6OCC(O)C(O)C6O)C(C)(C)C5CCC43C)C2C1O (stereo not given)
inactive: Potency [1] | Potency [2] | activity change, negative = inhibition [3] 0.58% [at 11.6 µM] | activity change, negative = thiol reactive [4] 122% [at 11.5 µM] | activity, negative = inhibition [5] -1.73% [at 11.6 µM] | redox activity (% of DA3003) [6] 18.7% [at 11.5 µM]

COc1ccc(CNCc2cccc3ccccc23)cc1
inactive: Potency [1] | Potency [2] | Potency [3] | Potency [4] | Potency [5] | Potency [6]

FC(F)(F)c1ccc(/C=C/c2nc(COc3ccc(CCCCn4ccnn4)cc3)co2)cc1
inactive: Potency [1] | Potency [2] | Potency [3] | Potency [4] | Potency [5] | Potency [6]

COc1cc2ncnc(Nc3cccc(I)c3)c2cc1OC
inactive: Potency [1] | Potency [2] | Potency [3] | Potency [4] | Potency [5] | Potency [6]

COc1ccc(S(=O)(=O)Nc2cc(Cl)cc(Cl)c2OC)cc1N1CCNCC1
inactive: Potency [1] | Potency [2] | Potency [3] | Potency [4] | Potency [5] | Potency [6]

CC(=O)Nc1cccc(Nc2ncnc(N3CCC(OCc4ccc(OC(F)(F)F)cc4)CC3)n2)c1C
inactive: Potency [1] | Potency [2] | Potency [3] | Potency [4] | Potency [5] | Potency [6]

COc1cccc(N2CCN(C3=Nc4c(F)cccc4[C@H](CC(=O)O)N3c3cc(C(F)(F)F)ccc3OC)CC2)c1
inactive: Potency [1] | Potency [2] | Potency [3] | Potency [4] | Potency [5] | Potency [6]

CC(=O)O[C@@H]1C[C@]2(C)[C@@]3(CCC4[C@@]5(C)CC[C@H](O[C@@H]6O[C@H](C(=O)O)[C@@H](O)[C@H](OC7OC(CO)C(O)C(O)[C@H]7O[C@@H]7O[C@@H](C)[C@H](O)[C@@H](O)[C@H]7O[C@@H]7OC[C@](O)(CO)[C@H]7O)[C@H]6OC6OC(CO)C(O)C(O)C6O)C(C)(C)C5CC[C@]42C)OC[C@@]12CCC(C)(C)CC23 (stereo not given in full)
inactive: activity, negative = inhibition [1] -11.2% [at 9.52 µM] | activity change, negative = inhibition [2] -2.16% [at 9.73 µM] | activity change, negative = inhibition [3] -3.18% [at 11.6 µM] | activity change, negative = thiol reactive [4] 238% [at 11.5 µM] | activity, negative = inhibition [5] 0.912% [at 11.6 µM] | redox activity (% of DA3003) [6] 8.79% [at 11.5 µM]

C=CC(C)(O)CC/C=C(\C)C(=O)OC1C(O)C(CO)OC(OC(=O)C23CCC(C)(C)CC2C2=CCC4C5(C)CCC(OC6OC(COC7OCC(OC(C)=O)C(O)C7OC7OC(COC(C)=O)C(O)C(O)C7OC(C)=O)C(O)C(O)C6OC6OCC(O)C(O)C6O)C(C)(C)C5CCC4(C)C2(C)C(O)C3O)C1OC1OCC(OC2OCC(O)C(OC3OCC(O)C(O)C3O)C2O)C(O)C1O (stereo not given)
inactive: activity, negative = inhibition [1] -15.5% [at 9.52 µM] | outcome [2] inactive [at 9.73 µM] | outcome [3] inactive [at 6.45 µM] | activity change, negative = thiol reactive [4] 140% [at 6.41 µM] | activity, negative = inhibition [5] 0% [at 6.45 µM] | redox activity (% of DA3003) [6] 4.4% [at 6.41 µM]

CC(=O)O[C@@H]1CC[C@@]2(C)C(CC[C@]3(C)C2[C@H](O)C=C2[C@H]4[C@@H](C)[C@H](C)CC[C@]4(C)CC[C@]23C)[C@@]1(C)C(=O)O (stereo not given in full)
inactive: Potency [1] | Potency [2] | Potency [3] | Potency [4] | Potency [5] | Potency [6]

CCOc1ccc(Cc2nc(-c3c(C)nc4ccccn34)cs2)cc1
inactive: Potency [1] | Potency [2] | Potency [3] | Potency [5] | Potency [6]
active: Potency [4] 1.68 µM

NS(=O)(=O)c1ccc(N2CCN(CC[C@@H]3OCCc4ccccc43)CC2)cc1
inactive: Potency [1] | Potency [2] | Potency [3] | Potency [4] | Potency [5] | Potency [6]

C=C1C(=O)OC2/C=C(\COC(C)=O)CC/C=C(\C=O)CC(OC(=O)C(C)CC)C12 (stereo not given)
inactive: Potency [1] | Potency [2] | Potency [3] | Potency [4] | Potency [5] | Potency [6]

N#Cc1cc(C2=Nc3ccc(Br)cc3NC(=O)C2)ccn1
inactive: Potency [1] | Potency [2] | Potency [3] | Potency [4] | Potency [5] | Potency [6]

CC(C)(O)c1ccc2c(c1)ncn2-c1cccc(-c2ccccc2C#N)c1
inactive: Potency [1] | Potency [2] | Potency [3] | Potency [4] | Potency [5] | Potency [6]

CC(C)CCNc1ncccc1C(=O)N1CCN(Cc2ccccc2)CC1
inactive: Potency [1] | Potency [2] | Potency [3] | Potency [4] | Potency [5] | Potency [6]

C[C@@H]1CC[C@]2(C(=O)O)CC[C@]3(C)C(=CCC4[C@@]5(C)CC[C@H](O)[C@](C)(C(=O)O)C5CC[C@]43C)C2[C@]1(C)O (stereo not given in full)
inactive: Potency [1] | Potency [2] | Potency [3] | Potency [4] | Potency [5] | Potency [6]

C=C1C(=O)OC2C(OC(=O)C=C(C)C)C(C)=C3C(=O)C=C(C)C3C(O)C12 (stereo not given)
inactive: Potency [1] | Potency [2] | Potency [3] | Potency [4] | Potency [6]
active: Potency [5] 7.4 µM

COc1cc(/C=C/C(=O)NCCn2c(C(F)(F)F)cc3ccccc32)cc(OC)c1OC
inactive: Potency [1] | Potency [2] | Potency [3] | Potency [4] | Potency [5] | Potency [6]

Source: PubChem BioAssay (NCATS)
